Test results as given in PubChem BioAssay AID1159580 (chemical genetic matrix, 2015).
Out of some 5,500 compounds screened, about 2,000 (36%) were called active. Roughly 18% stayed inconclusive and do not appear here. Rule as the data show it: active = normalized growth mostly below about 0.91 (no sharp cut-off); inconclusive = no clear call, values can overlap the other calls; inactive = mostly above about 0.92. This is one part of the list.

Assay: chemical genetic growth profiling, strain panel (AID 1159580);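 also: tested at 20 µM; growth read once vehicle control cultures reached saturation at 30 °C; 1 = growth at the plate median or of vehicle wells; lower values mean less growth of the strain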
Details: growth OD

Measured: normalized growth

CO[C@@H]1C[C@@H](C[C@H]2CC[C@H](C)[C@H]([C@@H](C)C(=O)O)O2)O[C@]2(O[C@](C)([C@H]3CC[C@@](C)(C4O[C@@H](C5O[C@@](O)(CO)[C@H](C)C[C@@H]5C)C[C@@H]4C)O3)C[C@H]2C)[C@@H]1C (stereo partly specified)
active: S. cerevisiae deletion strains, locus YBR021W, strain FUR4, active compounds read low 1.19 [resistant] | S. cerevisiae deletion strains, locus YER155C, strain BEM2, active compounds read low 1.08 [resistant] | S. cerevisiae deletion strains, locus YLR039C, strain RIC1, active compounds read low 1.35 [resistant] | S. cerevisiae deletion strains, locus YLR262C, strain YPT6, active compounds read low 1.45 [resistant]
inactive: S. cerevisiae deletion strains, locus YAL013W, strain DEP1, active compounds read low 1.03 | S. cerevisiae deletion strains, locus YBR229C, strain ROT2, active compounds read low 1.04 | S. cerevisiae deletion strains, locus YCL029C, strain bik1, active compounds read low 0.955 | S. cerevisiae deletion strains, locus YDL035C, strain GPR1, active compounds read low 1.03 | S. cerevisiae deletion strains, locus YDL074C, strain BRE1, active compounds read low 1.01 | S. cerevisiae deletion strains, locus YDL101C, strain DUN1, active compounds read low 1.01 | S. cerevisiae deletion strains, locus YDL134C, strain PPH21, active compounds read low 1.01 | S. cerevisiae deletion strains, locus YDL185W, strain tfp1, active compounds read low 0.99 | S. cerevisiae deletion strains, locus YDL192W, strain arf1, active compounds read low 0.961 | S. cerevisiae deletion strains, locus YDR101C, strain arx1, active compounds read low 0.977 | S. cerevisiae deletion strains, locus YDR150W, strain NUM1, active compounds read low 1.04 | S. cerevisiae deletion strains, locus YDR162C, strain NBP2, active compounds read low 1.01 | S. cerevisiae deletion strains, locus YDR318W, strain mcm21, active compounds read low 0.966 | S. cerevisiae deletion strains, locus YDR388W, active compounds read low 0.981 | S. cerevisiae deletion strains, locus YDR502C, strain sam2, active compounds read low 0.99 | S. cerevisiae deletion strains, locus YEL061C, strain CIN8, active compounds read low 1.02 | S. cerevisiae deletion strains, locus YER110C, active compounds read low 1.03 | S. cerevisiae deletion strains, locus YER167W, strain BCK2, active compounds read low 1.02 | S. cerevisiae deletion strains, locus YGL078C, strain dbp3, active compounds read low 0.976 | S. cerevisiae deletion strains, locus YGL086W, strain mad1, active compounds read low 0.97 | S. cerevisiae deletion strains, locus YGL248W, strain PDE1, active compounds read low 1.01 | S. cerevisiae deletion strains, locus YGR078C, strain PAC10, active compounds read low 1.02 | S. cerevisiae deletion strains, locus YGR135W, strain pre9, active compounds read low 0.984 | S. cerevisiae deletion strains, locus YGR229C, strain SMI1, active compounds read low 1.02 | S. cerevisiae deletion strains, locus YGR252W, strain gcn5, active compounds read low 1.06 | S. cerevisiae deletion strains, locus YHR030C, strain SLT2, active compounds read low 1.03 | S. cerevisiae deletion strains, locus YHR079C, strain IRE1 (second series), active compounds read low 0.968 | S. cerevisiae deletion strains, locus YHR094C, strain hxt1, active compounds read low 0.992 | S. cerevisiae deletion strains, locus YHR129C, strain ARP1, active compounds read low 1.06 | S. cerevisiae deletion strains, locus YHR200W, strain rpn10, active compounds read low 0.968 | S. cerevisiae deletion strains, locus YIL066C, strain RNR3, active compounds read low 1.01 | S. cerevisiae deletion strains, locus YIL073C, strain SPO22, active compounds read low 0.984 | S. cerevisiae deletion strains, locus YIL125W, strain kgd1, active compounds read low 0.982 | S. cerevisiae deletion strains, locus YIR030C, strain dcg1, active compounds read low 0.982 | S. cerevisiae deletion strains, locus YJL095W, strain BCK1, active compounds read low 0.997 | S. cerevisiae deletion strains, locus YJL134W, strain LCB3, active compounds read low 1.03 | S. cerevisiae deletion strains, locus YJL168C, strain set2, active compounds read low 0.993 | S. cerevisiae deletion strains, locus YJL187C, strain SWE1 (second series), active compounds read low 1.01 | S. cerevisiae deletion strains, locus YJR043C, strain POL32, active compounds read low 1.02 | S. cerevisiae deletion strains, locus YJR075W, strain HOC1, active compounds read low 1 | S. cerevisiae deletion strains, locus YKL009W, strain mrt4, active compounds read low 0.98 | S. cerevisiae deletion strains, locus YKL068W, active compounds read low 1.01 | S. cerevisiae deletion strains, locus YKL085W, strain MDH1 (second series), active compounds read low 0.978 | S. cerevisiae deletion strains, locus YKL085W, strain MDH1, active compounds read low 0.978 | S. cerevisiae deletion strains, locus YKL190W, strain CNB1, active compounds read low 1.02 | S. cerevisiae deletion strains, locus YKR001C, strain vps1, active compounds read low 1.02 | S. cerevisiae deletion strains, locus YLR058C, strain SHM2, active compounds read low 1.02 | S. cerevisiae deletion strains, locus YLR102C, strain apc9, active compounds read low 0.997 | S. cerevisiae deletion strains, locus YLR268W, strain sec22, active compounds read low 0.929 | S. cerevisiae deletion strains, locus YLR330W, strain CHS5, active compounds read low 1.04 | S. cerevisiae deletion strains, locus YLR342W, strain FKS1 (second series), active compounds read low 1.03 | S. cerevisiae deletion strains, locus YLR371W, strain rom2, active compounds read low 0.999 | S. cerevisiae deletion strains, locus YLR418C, strain cdc73, active compounds read low 1.02 | S. cerevisiae deletion strains, locus YML016C, strain PPZ1, active compounds read low 1.03 | S. cerevisiae deletion strains, locus YML032C, strain rad52, active compounds read low 0.986 | S. cerevisiae deletion strains, locus YML124C, strain tub3, active compounds read low 0.983 | S. cerevisiae deletion strains, locus YMR078C, strain ctf18, active compounds read low 1.03 | S. cerevisiae deletion strains, locus YMR223W, strain ubp8, active compounds read low 0.994 | S. cerevisiae deletion strains, locus YMR263W, strain SAP30, active compounds read low 1.01 | S. cerevisiae deletion strains, locus YMR307W, strain GAS1, active compounds read low 1.17 | S. cerevisiae deletion strains, locus YNL067W, strain RPL9B, active compounds read low 1.01 | S. cerevisiae deletion strains, locus YNL128W, strain TEP1, active compounds read low 1.04 | S. cerevisiae deletion strains, locus YNL153C, strain GIM3, active compounds read low 0.999 | S. cerevisiae deletion strains, locus YNL233W, strain BNI4, active compounds read low 0.996 | S. cerevisiae deletion strains, locus YNL250W, strain rad50, active compounds read low 0.966 | S. cerevisiae deletion strains, locus YNL271C, strain bni1, active compounds read low 1.01 | S. cerevisiae deletion strains, locus YNL298W, strain CLA4, active compounds read low 0.989 | S. cerevisiae deletion strains, locus YNL307C, strain MCK1, active compounds read low 1.01 | S. cerevisiae deletion strains, locus YNL322C, strain KRE1, active compounds read low 1.02 | S. cerevisiae deletion strains, locus YNR052C, strain pop2, active compounds read low 0.976 | S. cerevisiae deletion strains, locus YOL006C, strain TOP1, active compounds read low 0.814 | S. cerevisiae deletion strains, locus YOL012C, strain htz1 1.61 | S. cerevisiae deletion strains, locus YOL147C, strain pex11, active compounds read low 0.989 | S. cerevisiae deletion strains, locus YOR061W, strain CKA2, active compounds read low 1.02 | S. cerevisiae deletion strains, locus YOR069W, strain VPS5, active compounds read low 1.03 | S. cerevisiae deletion strains, locus YOR136W, strain idh2, active compounds read low 0.976 | S. cerevisiae deletion strains, locus YOR144C, strain elg1, active compounds read low 0.988 | S. cerevisiae deletion strains, locus YOR184W, strain ser1, active compounds read low 0.975 | S. cerevisiae deletion strains, locus YOR316C, strain cot1, active compounds read low 0.99 | S. cerevisiae deletion strains, locus YPL055C, strain LGE1, active compounds read low 1.03 | S. cerevisiae deletion strains, locus YPL241C, strain CIN2, active compounds read low 1.04 | S. cerevisiae deletion strains, locus YPR119W, strain clb2, active compounds read low 0.99 | S. cerevisiae deletion strains, locus YPR141C, strain kar3, active compounds read low 0.986 | S. cerevisiae deletion strains, locus YPR163C, strain tif3, active compounds read low 1.01 | S. cerevisiae deletion strains, locus YPR167C, strain met16, active compounds read low 0.977 | S. cerevisiae deletion strains, strain wtn01, active compounds read low 0.969 | S. cerevisiae strains, strain wild type, active compounds read low 1
